# Measurements taken from PubChem BioAssay AID504834 (National Center for Advancing Translational Sciences (NCATS), 2011).
# The campaign covered roughly 320,000 compounds. About 22,000 (6.9%) were called active. Inconclusive results (about 27%) are left out. The sample as a whole holds a higher share of actives than the screen did. A number with no mark means an inactive call. Calls come from the whole dose curve; as a rule, active = well fitted inhibition curve with a large enough effect; inconclusive = small, poorly fitted or top-dose-only effect, or another doubt; inactive = no such curve, though single readings can be large or run the other way.
# Assay: Primary qHTS for delayed death inhibitors of the malarial parasite plastid, 96 hour incubation
# Details: P. falciparum luciferase reporter growth; series mostly up to 28.7 µM; activity change, negative = inhibition: at the top concentration
# In short: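 Infected RBCs, 2% Hct / 0.05% parasitemia final; luciferase-reporter P. falciparum; cpd 96 h, 37 C, 5% CO2; luciferase detection reagent; luminescence.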
# % is set by controls: 0 for no effect and ±100 for the full control effect; potency is the fitted concentration of half-maximal effect.
SMILES,"activity change, negative = inhibition [%]",Potency
Cc1cccc(C)c1NC(=O)CNC(=O)c1c(C)nn(-c2ccccc2)c1C,-4.55,
Cc1ccc(CNCc2ccc3c(c2)OCO3)c(C)c1,-28.5,
CC(C)Cc1nc(Cl)c(C#N)c2c1CCC2,36.5,
CCOC(=O)C1CCN(c2ncnc3c2oc2ccc(Br)cc23)CC1,,13.1 µM (active)
COc1ccc(S(=O)(=O)N2CCN(C(=O)N(C)C)C2C)cc1 (stereo unspecified),27.7,
COc1cccc(/C=C2\Sc3ccc(C(=O)NCC4CCCO4)cc3N(C)C2=O)c1 (stereo unspecified),11.3,
O=C(NC(=S)Nc1ccc(Cl)cc1Cl)C1CC1,19.1,
CCCOC(=O)C1=C(C)NC2=C(C(=O)C(C(=O)OC)C(C)C2)C1c1ccc(N(C)C)cc1 (stereo unspecified),13.8,
Cc1cccc(C)c1NC(=O)COC(=O)c1ccccc1O,38.1,
C=C(C)c1cccc(C(C)(C)NC(=O)NC2CCCC2)c1,-11.6,
CCCCCCCCCCOC(=O)Cn1c(COc2cccc(OC)c2)[n+](C)c2ccccc21,,3.29 µM (active)
CSc1ncc(Cl)c(C(=O)Nc2cc(C)ccc2C)n1,-13,
COc1ccc(C2CC(c3cccs3)=Nc3ccccc3S2)cc1OC (stereo unspecified),11.8,
OC(c1nc2ccccc2[nH]1)C(O)C(O)C(O)c1nc2ccccc2[nH]1 (stereo unspecified),30.2,
COc1ccc(Cl)cc1S(=O)(=O)Nc1cccc(C(=O)O)c1,,10.4 µM (active)
NS(=O)(=O)c1ccc(CNC(=O)c2cccc(Oc3ccccc3)c2)cc1,4.38,
C#CCOCCOCCOCCNc1nc(N2CCN(C(=O)[C@H](CCCCN)n3cc(CCC(=O)O)nn3)CC2)nc(N2CCN(C(=O)[C@H](CCCCN)n3cc(CC(C)O)nn3)CC2)n1 (stereo partly specified),87.4,
CCOC(=O)CNC(=O)CN1C(=O)CCSc2ccccc21,,11.7 µM (active)
Cc1ccc(-c2nc(CS(=O)CC(=O)NC3CCCC3)c(C)o2)cc1 (stereo unspecified),,4.65 µM (active)
CC(=O)N1c2ccc(S(=O)(=O)N3CCCC(C(=O)Nc4cccc(F)c4)C3)cc2CC1C (stereo unspecified),,11.7 µM (active)
CNc1ccc([N+](=O)[O-])cc1C(=O)O,-4.06,
Cc1cccn2c(=O)c3cc(C(=O)NCC4CCCO4)c(=N)n(Cc4ccc(F)cc4)c3nc12 (stereo unspecified),,9.28 µM (active)
CN(Cc1ccccc1)C(=O)c1cccc(C(=O)N(C)Cc2ccccc2)c1,,13.1 µM (active)
COc1cc(/C=C2\CCCc3c2nc2ccccc2c3C(=O)O)cc(Cl)c1O,-4.48,
Nc1nnnn1/N=C/c1cccc(Br)c1,-28.6,
CC(C)CC(=O)c1c[nH]c(C(=O)NCc2ccccc2)c1,-10.9,

SMILES,"activity change, negative = inhibition [%]",Potency
COc1cccc2cc(C(=O)N3CCN(C(=O)c4ccccc4)CC3)c(=O)oc12,6.51,
Cc1cccc(CC(=O)Nc2c3c(nn2-c2cccc(Cl)c2)CS(=O)C3)c1 (stereo unspecified),37.9,
N[C@@H](Cc1ccccc1)C(=O)N1CCOCC1,79.6,
Cc1nnc(SCC(=O)N/N=C/c2cn(-c3ccccc3)nc2-c2ccc(F)cc2)n1-c1ccccc1,0,
O=S(=O)(c1ccc(F)cc1)N1CCN(C(=S)NCc2ccco2)CC1,,0.657 µM (active)
Cc1cccc(C(=O)NCC(=O)OCC(=O)N(C)CC(=O)Nc2ccccc2Cl)c1,-24.1,
Cc1ccccc1-n1nc(C)c2cc(C(=O)NC3CC3)sc21,,5.22 µM (active)
CCc1nn(CCCC(=O)NC(C)c2ccccc2)c(=O)c2cc3occc3n12 (stereo unspecified),0.559,
CN=C1S/C(=C\c2c(OC)cc(OC)cc2OC)C(=O)N1C,14.8,
O=C(O)C1CC(=O)N(Cc2cccnc2)C1 (stereo unspecified),-6.43,
CC1CCN(S(=O)(=O)c2ccc3c(ccn3CC(=O)O)c2)CC1,-20.2,
C=C(C)Cn1c(N2CCCC2)nc2c1c(=O)[nH]c(=O)n2C,12.6,
COC(=O)c1c(NC(=O)CCN2CCOCC2)sc2c1CCCC2,23.4,
COc1ccccc1C(=O)N1C(CC(=O)Nc2ccccc2C)C(=O)NC2CCCCC21 (stereo unspecified),2.48,
COc1ccc(NC(=O)c2cccc(Cl)c2)c[n+]1[O-],43.4,
CSc1ncccc1C(=O)Nc1ccc2c(c1)OCO2,0,
NC(=O)CN1CCCC1c1ccc2c(c1)OCCO2 (stereo unspecified),37.4,
O=C(c1ccccc1)N1CCN(C(=O)N2CCCCC2)CC1,10.7,
O=C(CN1CCCCC1)NC(=O)Nc1ccccc1F,34.5,
COc1ccc(NS(=O)(=O)c2ccc(Oc3c(C#N)cccc3C#N)cc2)cc1,-11,
COc1ccc(NC(=O)CS(=O)(=O)c2ccccc2)cc1,0.182,
O=C(CSc1nnnn1-c1ccc2c(c1)CCC2)Nc1ccc2c(c1)OCCO2,,10.4 µM (active)
CCCCC1(C(=O)OCC)NC(c2ccc(O)cc2)C2C(=O)N(c3ccccc3)C(=O)C21 (stereo unspecified),34.6,
CCOC(=O)C1=C(c2ccccc2)NC(=O)NC1c1cc(OC)c(OC)cc1OC (stereo unspecified),12.3,
CCOC(=O)C1=C(C)NC(SC)=NC1c1ccccc1 (stereo unspecified),-21.1,
